PubChem BioAssay (NCATS)
“And” between values parts separate entries of the source, which are not always exact repeats. Identical values can stand only once. Results filed as inconclusive are left out. Entries that show only a call come without a potency. Where a structure was tested more than once in an assay, its records may differ in their call. The source made the active and inactive calls. Calls come from the whole dose curve; as a rule, active = well fitted curve in the direction sought with a large enough effect; inconclusive = small, poorly fitted or top-dose-only effect, or another doubt; inactive = no such curve, though single readings can be large; an effect the other way counts as inactive or inconclusive.

Columns and labels:
[1] = Viability qHTS for spleen associated tyrosine kinase inhibitor (SYKi) naive MV4-11 cells (AID 1963823); note: nearly all actives have a fitted effect of over 40% in size; note: potency is the fitted concentration of half-maximal effect
In short: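 Compounds were dispensed acoustically onto plates, MV4-11 cells (SYKi-naive) added at 500 per well, and plates incubated 72 hr at 37 C. CellTiter-Glo was added and luminescence measured after 10 min.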

[2] = Viability qHTS for spleen associated tyrosine kinase inhibitor (SYKi) drug resistant MV4-11 cells (AID 1963824); note: nearly all actives have a fitted effect of over 35% in size; note: potency is the fitted concentration of half-maximal effect
In short: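 SYK-inhibitor-resistant MV4-11 AML cells were seeded at 500 per well onto compound and cultured 72 hours (37 °C, 5% CO2). CellTiter-Glo was then added, and after 10 min at room temperature, luminescence gave viability.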

[3] = Quantitative highthroughput screen to assess conditional lethalithy of NOMO1 cells grown in RPMI1640 with untreated serum (RPMI+s) (AID 1963876); note: nearly all actives have a fitted effect of over 35% in size; note: potency is the fitted concentration of half-maximal effect
In short: (§1)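 Each medium arm—HPLM with 10% dialyzed FBS, or RPMI1640 with 5 mM glucose and 10% untreated or dialyzed FBS—was screened against an 11-point, 3-fold compound titration for 48 h at 37 °C, with CellTiter-Glo luminescence as endpoint.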

[4] = Quantitative highthroughput screen to assess conditional lethalithy of NOMO1 cells grown in RPMI1640 with dialyzed fetal bovine serum (RPMI+ds) (AID 1963877); note: nearly all actives have a fitted effect of over 30% in size; note: potency is the fitted concentration of half-maximal effect; for Viability: series mostly up to about 46 µM
In short: as §1

[5] = Quantitative highthroughput screen to assess conditional lethalithy of NOMO1 cells grown in Human Plasma-Like Medium with dialyzed fetal bovine serum (HPLM+ds) (AID 1963878); note: nearly all actives have a fitted effect of over 35% in size; note: potency is the fitted concentration of half-maximal effect
In short: as §1

[6] = Quantitative highthroughput screen to assess conditional lethalithy of P12 Ichikawa cells grown in Human Plasma-Like Medium with dialyzed fetal bovine serum (HPLM+ds) (AID 1963879); settings: Potency: viability; note: nearly all actives have a fitted effect of over 35% in size; note: potency is the fitted concentration of half-maximal effect; for Viability: series mostly up to about 46 µM
In short: as §1

[7] = Quantitative highthroughput screen to assess conditional lethalithy of P12 Ichikawa cells grown in RPMI1640 with dialyzed fetal bovine serum (RPMI+ds) (AID 1963880); settings: Potency: P12-Ichikawa viability; note: nearly all actives have a fitted effect of over 35% in size; note: potency is the fitted concentration of half-maximal effect
In short: as §1

[8] = Quantitative highthroughput screen to assess conditional lethalithy of P12 Ichikawa cells grown in RPMI1640 with untreated serum (RPMI+s) (AID 1963881); settings: Potency: viability; note: nearly all actives have a fitted effect of over 35% in size; note: potency is the fitted concentration of half-maximal effect; for Viability: series mostly up to about 46 µM
In short: as §1

[9] = Quantitative highthroughput screen to assess conditional lethalithy of SEM cells grown in RPMI1640 with unreated serum (RPMI+s) (AID 1963883); note: nearly all actives have a fitted effect of over 35% in size
In short: as §1

[10] = Quantitative highthroughput screen to assess conditional lethalithy of SEM cells grown in RPMI1640 with dialyzed fetal bovine serum (RPMI+ds) (AID 1963884); note: nearly all actives have a fitted effect of over 35% in size; note: potency is the fitted concentration of half-maximal effect; for Viability: series mostly up to about 46 µM
In short: as §1

[11] = Cellular viability qHTS for adrenocortical cancer (ACC) cell line SW-13 (AID 1963989); settings: SW-13 ACC cells viability, CellTiter-Glo, 48 h; activity (max response): stronger effect = lower value; note: nearly all actives have a fitted effect of over 65% in size; note: potency is the fitted concentration of half-maximal effect;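 for activity (max response): cells grown in serum-free medium with ITS supplement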
In short: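 Here, serum-free SW-13 cultures were dosed up to 46 uM. Following 48 h, ATP-dependent luminescence (CellTiter-Glo) reported viable cells, and logistic modeling produced IC50 values.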

[12] = Cellular viability qHTS for adrenocortical cancer (ACC) cell line NCI-H295R (AID 1963990); note: nearly all actives have a fitted effect of over 60% in size; note: potency is the fitted concentration of half-maximal effect
In short: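 Viability of NCI-H295R after 48 h of treatment (final up to 46 uM) measured through cellular ATP luminescence.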

[13] = Quantitative highthroughput screen to assess conditional lethalithy of SEM cells grown in Human Plasma-Like Medium with dialyzed fetal bovine serum (HPLM+ds) (AID 1963882); note: nearly all actives have a fitted effect of over 35% in size; note: potency is the fitted concentration of half-maximal effect; for Viability: series mostly up to about 46 µM
In short: as §1

Structure (SMILES)	Potency [1]	Potency [2]	Potency [3]	Potency [4]	Potency [5]	Potency [6]	Potency [7]	Potency [8]	Potency [9]	Potency [10]	activity (max response) [11]	Potency [12]	Potency [13]	Potency [11]
CC(C)(CO)[C@@H](O)C(=O)NCCC(=O)O	inactive	inactive	inactive	inactive	inactive	inactive	inactive	inactive	inactive	inactive	-17.7% (inactive)	inactive	–	–
O=C1CCC(N2C(=O)c3ccccc3C2=O)C(=O)N1 (stereo unspecified)	inactive	inactive	inactive	inactive	inactive	inactive	inactive	inactive	–	inactive	13.3% (inactive) and -15.2% (inactive)	inactive	inactive	–
CNCc1ccc(-c2[nH]c3cc(F)cc4c3c2CCNC4=O)cc1	13 µM (active) and 16.6 µM (active)	20.6 µM (active) and 14.8 µM (active)	inactive	inactive	inactive	inactive	inactive	inactive	–	inactive	–	inactive	inactive	–
CN1C(=O)C(Cc2c[nH]c3ccccc23)NC1=S (stereo unspecified)	inactive	8.33 µM (active)	inactive	inactive	inactive	inactive	inactive	inactive	–	–	7.04% (inactive)	inactive	–	–
COc1cc2c(cc1OC)CC(=O)N(CCCN(C)C[C@H]1Cc3cc(OC)c(OC)cc31)CC2	inactive	inactive	inactive	inactive	inactive	inactive	inactive	inactive	–	inactive	10.3% (inactive)	–	inactive	–
CC1CCN(c2cc(N3CCN(C)CC3)ccc2NC(=O)c2cc(C#N)c[nH]2)CC1	5.25 µM (active)	11.8 µM (active)	inactive	inactive	inactive	inactive	inactive	inactive	inactive	inactive	-21.1% (inactive)	inactive	–	–
N=c1nc(N2CCCCC2)cc(N)n1O	inactive	inactive	inactive	inactive	inactive	inactive	inactive	inactive	–	–	5.33% (inactive)	inactive	–	–
O=c1cc(O)c(Cl)c[nH]1	inactive	inactive	7.43 µM (active)	8.33 µM (active)	5.26 µM (active)	7.43 µM (active)	14.8 µM (active)	8.33 µM (active)	–	–	20.2% (inactive)	inactive	–	–
NCCCCCC(=O)O	inactive	inactive	inactive	inactive	inactive	inactive	inactive	inactive	inactive	–	12.2% (inactive) and -16.4% (inactive)	–	–	–
NCCc1ccc(O)c(O)c1	20.9 µM (active)	inactive and 18.6 µM (active)	14.8 µM (active)	14.8 µM (active)	9.35 µM (active)	inactive	inactive	inactive	–	26.4 µM (active)	-9.5% (inactive) and -1.11% (inactive)	inactive	18.7 µM (active)	–
NC(=O)Cc1cccc(C(=O)c2ccccc2)c1N	inactive	inactive	inactive	inactive	inactive	inactive	inactive	inactive	–	–	0.0063% (inactive)	–	–	–
N[C@@]1(C(=O)O)CS(=O)(=O)[C@H]2[C@H](C(=O)O)[C@H]21	inactive	inactive	inactive	inactive	inactive	inactive	inactive	inactive	–	–	10.9% (inactive)	inactive	–	–
c1ccc2c(CCNc3ccc(Nc4ccncc4)cc3)c[nH]c2c1	1.16 µM (active) and 525 nM (active)	731 nM (active) and 590 nM (active)	16.6 µM (active)	18.7 µM (active)	14.8 µM (active)	23.5 µM (active)	20.9 µM (active)	16.6 µM (active)	–	0.833 µM (active)	–	3.55 µM (active)	0.935 µM (active)	–
CCC(C)n1ncn(-c2ccc(N3CCN(c4ccc(OC[C@H]5CO[C@](Cn6cncn6)(c6ccc(Cl)cc6Cl)O5)cc4)CC3)cc2)c1=O (stereo partly specified)	2.88 µM (active)	1.59 µM (active)	inactive	inactive	inactive	inactive	inactive	inactive	inactive	–	-10.2% (inactive) and 8.84% (inactive)	inactive	–	–
COc1cc2c(Oc3ccc(NC(=O)C4(C(=O)Nc5ccc(F)cc5)CC4)cc3F)ccnc2cc1OCCCN1CCOCC1	inactive and 2.6 nM (active)	0.0037 µM (active)	11.8 µM (active)	5.9 µM (active)	13.2 µM (active)	1.48 µM (active)	1.66 µM (active)	2.35 µM (active)	–	–	–	2.82 µM (active)	–	3.16 µM (active)
COc1ccc2nc3cc(Cl)ccc3c(Nc3cc(CN4CCCC4)c(O)c(CN4CCCC4)c3)c2n1	0.742 µM (active)	1.05 µM (active)	inactive	inactive	inactive	inactive	inactive	–	–	–	–	5.62 µM (active)	16.6 µM (active)	12.6 µM (active)
